From the supplement of paper PMC4466140

Legend:
Assay in all cases: SPOT peptide array binding signal intensity (averaged, normalized) (arbitrary units (background-subtracted, floor 0; scale differs between SH3 domains)); higher = stronger binding of the SH3 domain to the peptide
AgAbp1 = target: AgAbp1
Experimental: (§1)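 GST-tagged SH3 domains from S. cerevisiae (Sc), A. gossypii (Ag), C. albicans (Ca) and S. pombe (Sp) were incubated at 10 ug/ml overnight at 4 C on cellulose SPOT membranes carrying 292 synthetic 15-mer peptides mined from the S. cerevisiae proteome (cysteines replaced by serines). Binding was detected with anti-GST antibody, HRP secondary and chemiluminescence, quantified with Genespotter, and reported as normalized spot intensities averaged over biological replicates.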

AgBbc1 = target: AgBbc1
Experimental: as §1

AgBem1-D1 = target: AgBem1-D1
Experimental: as §1

AgBzz1-D1 = target: AgBzz1-D1
Experimental: as §1

AgBzz1-D2 = target: AgBzz1-D2
Experimental: as §1

AgCyk3 = target: AgCyk3
Experimental: as §1

AgFus1 = target: AgFus1
Experimental: as §1

AgHof1 = target: AgHof1
Experimental: as §1

AgHse1 = target: AgHse1
Experimental: as §1

AgLsb1 = target: AgLsb1
Experimental: as §1

AgLsb4 = target: AgLsb4
Experimental: as §1

AgMyo5 = target: AgMyo5
Experimental: as §1

AgNbp2 = target: AgNbp2
Experimental: as §1

AgRvs167 = target: AgRvs167
Experimental: as §1

AgSho1 = target: AgSho1
Experimental: as §1

AgSla1-D1-D2 = target: AgSla1-D1-D2
Experimental: as §1

AgSla1-D3 = target: AgSla1-D3
Experimental: as §1

CaAbp1-D1 = target: CaAbp1-D1
Experimental: as §1

CaAbp1-D2 = target: CaAbp1-D2
Experimental: as §1

CaBbc1 = target: CaBbc1
Experimental: as §1

CaBem1-D1 = target: CaBem1-D1
Experimental: as §1

CaBzz1-D1 = target: CaBzz1-D1
Experimental: as §1

CaBzz1-D2 = target: CaBzz1-D2
Experimental: as §1

CaCyk3 = target: CaCyk3
Experimental: as §1

CaFus1 = target: CaFus1
Experimental: as §1

CaHof1 = target: CaHof1
Experimental: as §1

CaHse1 = target: CaHse1
Experimental: as §1

CaLsb1 = target: CaLsb1
Experimental: as §1

CaLsb4 = target: CaLsb4
Experimental: as §1

CaMyo5 = target: CaMyo5
Experimental: as §1

SpBzz1-D2 = target: SpBzz1-D2
Experimental: as §1

SpCyk3 = target: SpCyk3
Experimental: as §1

SpHof1 = target: SpHof1
Experimental: as §1

SpHof1-2 = target: SpHof1-2
Experimental: as §1

SpHof1-3 = target: SpHof1-3
Experimental: as §1

SpHse1 = target: SpHse1
Experimental: as §1

SpLsb1 = target: SpLsb1
Experimental: as §1

SpLsb4 = target: SpLsb4
Experimental: as §1

SpMyo1 = target: SpMyo1
Experimental: as §1

SpNbp2 = target: SpNbp2
Experimental: as §1

SpPex13 = target: SpPex13
Experimental: as §1

SpRvs167 = target: SpRvs167
Experimental: as §1

SpSla1-D1-D2 = target: SpSla1-D1-D2
Experimental: as §1

SpSla1-D3 = target: SpSla1-D3
Experimental: as §1

CaNbp2 = target: CaNbp2
Experimental: as §1

CaRvs167 = target: CaRvs167
Experimental: as §1

CaRvs167-3 = target: CaRvs167-3
Experimental: as §1

CaSho1 = target: CaSho1
Experimental: as §1

CaSla1-D1-D2 = target: CaSla1-D1-D2
Experimental: as §1

CaSla1-D3 = target: CaSla1-D3
Experimental: as §1

ScAbp1 = target: ScAbp1
Experimental: as §1

ScBbc1 = target: ScBbc1
Experimental: as §1

ScBem1-D1 = target: ScBem1-D1
Experimental: as §1

ScBzz1-D1 = target: ScBzz1-D1
Experimental: as §1

ScBzz1-D2 = target: ScBzz1-D2
Experimental: as §1

ScCyk3 = target: ScCyk3
Experimental: as §1

ScFus1 = target: ScFus1
Experimental: as §1

ScHof1 = target: ScHof1
Experimental: as §1

ScHse1 = target: ScHse1
Experimental: as §1

ScLsb1 = target: ScLsb1
Experimental: as §1

ScLsb2 = target: ScLsb2
Experimental: as §1

ScLsb3 = target: ScLsb3
Experimental: as §1

ScLsb4 = target: ScLsb4
Experimental: as §1

ScMyo3 = target: ScMyo3
Experimental: as §1

ScMyo5 = target: ScMyo5
Experimental: as §1

ScNbp2 = target: ScNbp2
Experimental: as §1

ScPex13 = target: ScPex13
Experimental: as §1

ScRvs167 = target: ScRvs167
Experimental: as §1

ScSho1 = target: ScSho1
Experimental: as §1

ScSla1-D1-D2 = target: ScSla1-D1-D2
Experimental: as §1

ScSla1-D3 = target: ScSla1-D3
Experimental: as §1

SpAbp1-D1 = target: SpAbp1-D1
Experimental: as §1

SpBbc1 = target: SpBbc1
Experimental: as §1

SpBzz1-D1 = target: SpBzz1-D1
Experimental: as §1

YRRKSIPFAPHQITA
SPOT peptide array binding signal intensity (AgAbp1): 34 | SPOT peptide array binding signal intensity (AgBbc1): 11.5 | SPOT peptide array binding signal intensity (AgBem1-D1): 21.5 | SPOT peptide array binding signal intensity (AgBzz1-D1): 99.5 | SPOT peptide array binding signal intensity (AgBzz1-D2): 34 | SPOT peptide array binding signal intensity (AgCyk3): 1 | SPOT peptide array binding signal intensity (AgFus1): 131 | SPOT peptide array binding signal intensity (AgHof1): 5.5 | SPOT peptide array binding signal intensity (AgHse1): 162 | SPOT peptide array binding signal intensity (AgLsb1): 25.8 | SPOT peptide array binding signal intensity (AgLsb4): 24 | SPOT peptide array binding signal intensity (AgMyo5): ≤ 0 | SPOT peptide array binding signal intensity (AgNbp2): 62.5 | SPOT peptide array binding signal intensity (AgRvs167): 3.67 | SPOT peptide array binding signal intensity (AgSho1): 16.5 | SPOT peptide array binding signal intensity (AgSla1-D1-D2): 39 | SPOT peptide array binding signal intensity (AgSla1-D3): 2.5 | SPOT peptide array binding signal intensity (CaAbp1-D1): 187 | SPOT peptide array binding signal intensity (CaAbp1-D2): 116 | SPOT peptide array binding signal intensity (CaBbc1): 41.5 | SPOT peptide array binding signal intensity (CaBem1-D1): 24 | SPOT peptide array binding signal intensity (CaBzz1-D1): 182 | SPOT peptide array binding signal intensity (CaBzz1-D2): 148 | SPOT peptide array binding signal intensity (CaCyk3): 6 | SPOT peptide array binding signal intensity (CaFus1): 159 | SPOT peptide array binding signal intensity (CaHof1): 2 | SPOT peptide array binding signal intensity (CaHse1): 16.8 | SPOT peptide array binding signal intensity (CaLsb1): 3 | SPOT peptide array binding signal intensity (CaLsb4): 13 | SPOT peptide array binding signal intensity (CaMyo5): 0.5

RRLRDKYKLPIVDAD
SPOT peptide array binding signal intensity (SpBzz1-D2): 0.5 | SPOT peptide array binding signal intensity (SpCyk3): 2.5 | SPOT peptide array binding signal intensity (SpHof1): 54.5 | SPOT peptide array binding signal intensity (SpHof1-2): 12 | SPOT peptide array binding signal intensity (SpHof1-3): 318 | SPOT peptide array binding signal intensity (SpHse1): 346 | SPOT peptide array binding signal intensity (SpLsb1): 49.2 | SPOT peptide array binding signal intensity (SpLsb4): 44 | SPOT peptide array binding signal intensity (SpMyo1): 1.25 | SPOT peptide array binding signal intensity (SpNbp2): 105 | SPOT peptide array binding signal intensity (SpPex13): 9 | SPOT peptide array binding signal intensity (SpRvs167): 0.833 | SPOT peptide array binding signal intensity (SpSla1-D1-D2): 3 | SPOT peptide array binding signal intensity (SpSla1-D3): 6

GLRRARYKFPGQQKI
SPOT peptide array binding signal intensity (AgAbp1): 36.5 | SPOT peptide array binding signal intensity (AgBbc1): 30 | SPOT peptide array binding signal intensity (AgBem1-D1): 75 | SPOT peptide array binding signal intensity (AgBzz1-D1): 22.5 | SPOT peptide array binding signal intensity (AgBzz1-D2): 26 | SPOT peptide array binding signal intensity (AgCyk3): 3 | SPOT peptide array binding signal intensity (AgFus1): 230 | SPOT peptide array binding signal intensity (AgHof1): 24.5 | SPOT peptide array binding signal intensity (AgHse1): 283 | SPOT peptide array binding signal intensity (AgLsb1): 17.2 | SPOT peptide array binding signal intensity (AgLsb4): 32.5 | SPOT peptide array binding signal intensity (AgMyo5): 2 | SPOT peptide array binding signal intensity (AgNbp2): 55 | SPOT peptide array binding signal intensity (AgRvs167): 5.67 | SPOT peptide array binding signal intensity (AgSho1): 22 | SPOT peptide array binding signal intensity (AgSla1-D1-D2): 228 | SPOT peptide array binding signal intensity (AgSla1-D3): 3 | SPOT peptide array binding signal intensity (CaAbp1-D1): 388 | SPOT peptide array binding signal intensity (CaAbp1-D2): 257 | SPOT peptide array binding signal intensity (CaBbc1): 91.5 | SPOT peptide array binding signal intensity (CaBem1-D1): 11 | SPOT peptide array binding signal intensity (CaBzz1-D1): 74.5 | SPOT peptide array binding signal intensity (CaBzz1-D2): 69 | SPOT peptide array binding signal intensity (CaCyk3): 20.5 | SPOT peptide array binding signal intensity (CaFus1): 254 | SPOT peptide array binding signal intensity (CaHof1): 1 | SPOT peptide array binding signal intensity (CaHse1): 11.5 | SPOT peptide array binding signal intensity (CaLsb1): 0.5 | SPOT peptide array binding signal intensity (CaLsb4): 13 | SPOT peptide array binding signal intensity (CaMyo5): 2.5 | SPOT peptide array binding signal intensity (CaNbp2): 140 | SPOT peptide array binding signal intensity (CaRvs167): 15.2 | SPOT peptide array binding signal intensity (CaRvs167-3): 105 | SPOT peptide array binding signal intensity (CaSho1): 254 | SPOT peptide array binding signal intensity (CaSla1-D1-D2): 75 | SPOT peptide array binding signal intensity (CaSla1-D3): 3 | SPOT peptide array binding signal intensity (ScAbp1): 36 | SPOT peptide array binding signal intensity (ScBbc1): 19 | SPOT peptide array binding signal intensity (ScBem1-D1): 24 | SPOT peptide array binding signal intensity (ScBzz1-D1): 19 | SPOT peptide array binding signal intensity (ScBzz1-D2): 22 | SPOT peptide array binding signal intensity (ScCyk3): 107 | SPOT peptide array binding signal intensity (ScFus1): 244 | SPOT peptide array binding signal intensity (ScHof1): 1.5 | SPOT peptide array binding signal intensity (ScHse1): 854 | SPOT peptide array binding signal intensity (ScLsb1): 8.25 | SPOT peptide array binding signal intensity (ScLsb2): 5 | SPOT peptide array binding signal intensity (ScLsb3): 63 | SPOT peptide array binding signal intensity (ScLsb4): 13 | SPOT peptide array binding signal intensity (ScMyo3): 2 | SPOT peptide array binding signal intensity (ScMyo5): 4.5 | SPOT peptide array binding signal intensity (ScNbp2): 167 | SPOT peptide array binding signal intensity (ScPex13): 8.5 | SPOT peptide array binding signal intensity (ScRvs167): 31 | SPOT peptide array binding signal intensity (ScSho1): 296 | SPOT peptide array binding signal intensity (ScSla1-D1-D2): 294 | SPOT peptide array binding signal intensity (ScSla1-D3): 5 | SPOT peptide array binding signal intensity (SpAbp1-D1): 196 | SPOT peptide array binding signal intensity (SpBbc1): 2 | SPOT peptide array binding signal intensity (SpBzz1-D1): 145 | SPOT peptide array binding signal intensity (SpBzz1-D2): 0.5 | SPOT peptide array binding signal intensity (SpCyk3): 6 | SPOT peptide array binding signal intensity (SpHof1): 180 | SPOT peptide array binding signal intensity (SpHof1-2): 5 | SPOT peptide array binding signal intensity (SpHof1-3): 199 | SPOT peptide array binding signal intensity (SpHse1): 268 | SPOT peptide array binding signal intensity (SpLsb1): 26 | SPOT peptide array binding signal intensity (SpLsb4): 56 | SPOT peptide array binding signal intensity (SpMyo1): 1 | SPOT peptide array binding signal intensity (SpNbp2): 120 | SPOT peptide array binding signal intensity (SpPex13): 16 | SPOT peptide array binding signal intensity (SpRvs167): 12.5 | SPOT peptide array binding signal intensity (SpSla1-D1-D2): 1 | SPOT peptide array binding signal intensity (SpSla1-D3): 13
